Common to all, as to conditions: mRNA level, 48 h; actives raise or lower the signal
Read-out in assay [1]: Glutamate-cysteine ligase catalytic (GCLC), GCLC (gene 2729)
The assay is described as follows: LTEA_HepaRG_GCLC: Life Technologies and Expression Analysis (LTEA) Assay for Glutamate-cysteine ligase catalytic (GCLC) using HepaRG (AID 2283498). The method, boiled down:
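HepaRG, 48 h exposure, 8-pt half-log series from 100 uM, 0.5% DMSO vehicle; TaqMan qRT-PCR for GCLC mRNA, housekeeping-normalized; bidirectional curve fit vs DMSO baseline.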

Read-out in assay [2]: growth arrest and DNA damage 45 (GADD45G), GADD45G (gene 10912)
The assay is described as follows: LTEA_HepaRG_GADD45G: Life Technologies and Expression Analysis (LTEA) Assay for growth arrest and DNA damage 45 (GADD45G) using HepaRG (AID 2283499). The method, boiled down:
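Differentiated human HepaRG cells, 48 h post-plating, exposed 48 h in serum-free induction medium to 8 half-log concentrations (top 100 uM, 0.5% DMSO) in duplicate. GADD45G mRNA measured by Fluidigm TaqMan qRT-PCR, normalized to ACTB, GAPDH, POLR2A; bidirectional fit versus DMSO.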

Read-out in assay [3]: Glutamate-cysteine ligase regulatory (GCLM), GCLM (gene 2730)
The assay is described as follows: LTEA_HepaRG_GCLM: Life Technologies and Expression Analysis (LTEA) Assay for Glutamate-cysteine ligase regulatory (GCLM) using HepaRG (AID 2283500). The method, boiled down: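 Endpoint is GCLM transcript level by qRT-PCR, normalized to three housekeeping genes, after 48 h chemical exposure of human HepaRG cells (0.5% DMSO vehicle, top 100 uM, half-log dilutions). Fitting was bidirectional relative to DMSO.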

Read-out in assay [4]: Glutathione S-transferase M3 (GSTM3), GSTM3 (gene 2947)
The assay is described as follows: LTEA_HepaRG_GSTM3: Life Technologies and Expression Analysis (LTEA) Assay for Glutathione S-transferase M3 (GSTM3) using HepaRG (AID 2283501). In outline:
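Differentiated human HepaRG cells were exposed in duplicate for 48 h in serum-free induction medium, 8 points from 100 uM top in half-log steps, 0.5% DMSO. GSTM3 mRNA was measured by TaqMan qRT-PCR, normalized to ACTB, GAPDH and POLR2A; bidirectional fit versus DMSO.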

Read-out in assay [5]: Heat shock 70 kDa protein 1 (HSPA1A), gene 3303
The assay is described as follows: LTEA_HepaRG_HSPA1A: Life Technologies and Expression Analysis (LTEA) Assay for Heat shock 70 kDa protein 1 (HSPA1A) using HepaRG (AID 2283502). The method, boiled down: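 Cells were plated and cultured for 48 h, then switched to serum-free induction medium. Chemicals were added at eight half-log concentrations up to 100 uM for 48 h. RNA was then isolated and HSPA1A measured by qRT-PCR with bidirectional curve fitting against DMSO.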

Read-out in assay [6]: Hypoxia-inducible factor 1-alpha (Homo sapiens) (UniProt Q16665)
The assay is described as follows: LTEA_HepaRG_HIF1A: Life Technologies and Expression Analysis (LTEA) Assay for Hypoxia-inducible factor 1 (HIF1A) Trancription factor using HepaRG (AID 2283503). In outline: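 HIF1A transcript level read by qRT-PCR (ACTB, GAPDH, POLR2A normalization) after 48 h chemical exposure of HepaRG cultures. Eight half-log concentrations, top 100 uM, 0.5% DMSO vehicle, duplicates; bidirectional curve fit against DMSO baseline.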

Read-out in a further assay: HGF (gene 3082)
The assay is described as follows: LTEA_HepaRG_HGF: Life Technologies and Expression Analysis (LTEA) Assay for Hepatocyte Growth Facto (HGF) using HepaRG (AID 2283505). The method, boiled down:
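Differentiated HepaRG cells in serum-free induction medium exposed 48 h in duplicate, 8 half-log concentrations from 100 uM in 0.5% DMSO. HGF mRNA by qRT-PCR, normalised to ACTB, GAPDH, POLR2A; bidirectional fitting.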

Read-out in assay [7]: Insulin Like Growth Factor 1 (IGF1), IGF1 (gene 3479)
The assay is described as follows: LTEA_HepaRG_IGF1: Life Technologies and Expression Analysis (LTEA) Assay for Insulin Like Growth Factor 1 (IGF1) using HepaRG (AID 2283506). In outline: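 Cells are thawed, plated and cultured 48 h, then exposed in duplicate to chemical (highest 100 uM, half-log steps, 0.5% DMSO) for another 48 h. Total RNA is analysed by Fluidigm qRT-PCR for IGF1 expression relative to vehicle.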

Read-out in assay [8]: Intercellular Adhesion Molecule 1 (ICAM1), ICAM1 (gene 3383)
The assay is described as follows: LTEA_HepaRG_ICAM1: Life Technologies and Expression Analysis (LTEA) Assay for Intercellular Adhesion Molecule 1 (ICAM1) using HepaRG (AID 2283507). In outline: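 Differentiated human HepaRG cells in serum-free induction medium exposed 48 h in duplicate to 8 half-log concentrations (top 100 uM, 0.5% DMSO). ICAM1 mRNA quantified by TaqMan qRT-PCR, normalized to ACTB, GAPDH and POLR2A; bidirectional fitting versus DMSO.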

Read-out in assay [9]: Interleukin 6 (IL6), IL6 (gene 3569)
The assay is described as follows: LTEA_HepaRG_IL6: Life Technologies and Expression Analysis (LTEA) Assay for Interleukin 6 (IL6) using HepaRG (AID 2283509). In outline: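 qRT-PCR read-out of IL6 transcript, normalized to three housekeeping genes, after 48 h chemical exposure of HepaRG cells; 8-point half-log series, top 100 uM, 0.5% DMSO vehicle. Bidirectional curve fitting against DMSO baseline.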

Read-out in assay [10]: Interleukin 6 Receptor (IL6R), IL6R (gene 3570)
The assay is described as follows: LTEA_HepaRG_IL6R: Life Technologies and Expression Analysis (LTEA) Assay for Interleukin 6 Receptor (IL6R) using HepaRG (AID 2283510). The method, boiled down: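 Cells were thawed, plated and cultured 48 h, then medium was changed to serum-free induction medium. Chemicals were added in duplicate (100 uM top, half-log steps, 0.5% DMSO) for 48 h. Lysates were analyzed by qRT-PCR for IL6R expression.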

Read-out in assay [11]: Potassium channel subfamily K member 1 (KCNK1), KCNK1 (gene 3775)
The assay is described as follows: LTEA_HepaRG_KCNK1: Life Technologies and Expression Analysis (LTEA) Assay for Potassium channel subfamily K member 1 (KCNK1) using HepaRG (AID 2283511). The method, boiled down:
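HepaRG, 48 h exposure, 8-pt half-log series top 100 uM, 0.5% DMSO vehicle, duplicates. Readout: KCNK1 transcript by qRT-PCR (Fluidigm array), housekeeping-normalized; bidirectional curve fit relative to DMSO baseline.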

Read-out in assay [12]: Keratin 19 (KRT19), KRT19 (gene 3880)
The assay is described as follows: LTEA_HepaRG_KRT19: Life Technologies and Expression Analysis (LTEA) Assay for Keratin 19 (KRT19) using HepaRG (AID 2283512). The method, boiled down:
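Differentiated HepaRG cells in serum-free induction medium, exposed 48 h in duplicate to 8 half-log concentrations up to 100 uM in 0.5% DMSO. KRT19 mRNA by qRT-PCR, normalized to ACTB, GAPDH, POLR2A; bidirectional fit vs DMSO.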

Read-out in assay [13]: JUN Transcription Factor, JUN (gene 3725)
The assay is described as follows: LTEA_HepaRG_JUN: Life Technologies and Expression Analysis (LTEA) Assay for JUN Transcription Factor using HepaRG (AID 2283513). The method, boiled down: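 Read-out is JUN transcript level by TaqMan qRT-PCR, normalized to ACTB, GAPDH and POLR2A, after 48 h chemical treatment of HepaRG cells. Concentration-response spanned eight half-log points up to 100 uM in 0.5% DMSO.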

Read-out in assay [14]: Lipase C (LIPC), LIPC (gene 3990)
The assay is described as follows: LTEA_HepaRG_LIPC: Life Technologies and Expression Analysis (LTEA) Assay for Lipase C (LIPC) using HepaRG (AID 2283514). In outline: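 HepaRG, 48 h exposure, 8-pt half-log series from 100 uM in 0.5% DMSO, duplicates. Readout: LIPC mRNA by Fluidigm qRT-PCR, housekeeping-normalized (ACTB/GAPDH/POLR2A). Gain or loss fitted bidirectionally against DMSO baseline.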

Read-out in assay [15]: Lipoprotein lipase (LPL), LPL (gene 4023)
The assay is described as follows: LTEA_HepaRG_LPL: Life Technologies and Expression Analysis (LTEA) Assay for Lipoprotein lipase (LPL) using HepaRG (AID 2283515). In outline: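 HepaRG, 48 h exposure, 8-pt half-log dilutions from 100 uM, 0.5% DMSO vehicle, duplicates; qRT-PCR (Fluidigm array) of LPL mRNA vs housekeeping genes; bidirectional curve fit relative to DMSO baseline.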

Read-out in assay [16]: MicroRNA 122 (MIR122), gene 406906
The assay is described as follows: LTEA_HepaRG_MIR122: Life Technologies and Expression Analysis (LTEA) Assay for MicroRNA 122 (MIR122) using HepaRG (AID 2283516). Further: the transcript read is the microRNA miR-122. The method, boiled down: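 Human liver HepaRG cultures receive test chemicals for 48 h at eight half-log concentrations from 100 uM. Expression is quantified by qRT-PCR with ACTB/GAPDH/POLR2A normalization and fitted bidirectionally against 0.5% DMSO.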

Read-out in assay [17]: Insulin-like growth factor-binding protein 1 (IGFBP1), IGFBP1 (gene 3484)
The assay is described as follows: LTEA_HepaRG_IGFBP1: Life Technologies and Expression Analysis (LTEA) Assay for Insulin-like growth factor-binding protein 1 (IGFBP1) using HepaRG (AID 2283508). The method, boiled down: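 HepaRG cells, plated 48 h then switched to serum-free induction medium, exposed in duplicate for 48 h to 8-point half-log series from 100 uM in 0.5% DMSO. mRNA measured by qRT-PCR, normalized to ACTB/GAPDH/POLR2A; bidirectional fit versus DMSO.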

Read-out in assay [18]: matrix metalloproteinase-10 (MMP10), MMP10 (gene 4319)
The assay is described as follows: LTEA_HepaRG_MMP10: Life Technologies and Expression Analysis (LTEA) Assay for matrix metalloproteinase-10 (MMP10) using HepaRG (AID 2283517). In outline: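 Transcript levels come from Fluidigm qRT-PCR normalized to three housekeeping genes, with curves fitted bidirectionally against 0.5% DMSO. Human HepaRG cells were dosed for 48 hours at concentrations up to 100 uM.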

Read-out in assay [19]: 3-Hydroxy-3-Methylglutaryl-CoA Synthase 2 (HMGCS2), HMGCS2 (gene 3158)
The assay is described as follows: LTEA_HepaRG_HMGCS2: Life Technologies and Expression Analysis (LTEA) Assay for 3-Hydroxy-3-Methylglutaryl-CoA Synthase 2 (HMGCS2) using HepaRG (AID 2283504). In outline: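 Human HepaRG cells in serum-free induction medium were exposed in duplicate for 48 h to 8-point half-log series from 100 uM top in 0.5% DMSO. HMGCS2 mRNA measured by TaqMan qRT-PCR, normalised to ACTB, GAPDH, POLR2A; bidirectional fit versus DMSO.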

Active and inactive are the calls of the source. How the source made its calls: active means hit-call score of the fitted dose curve at least 0.9, where 1 is the maximum; inactive means score below 0.9.

Hypoxia-inducible factor 1-alpha (Homo sapiens), sequence (Q16665 whole entry, looked up): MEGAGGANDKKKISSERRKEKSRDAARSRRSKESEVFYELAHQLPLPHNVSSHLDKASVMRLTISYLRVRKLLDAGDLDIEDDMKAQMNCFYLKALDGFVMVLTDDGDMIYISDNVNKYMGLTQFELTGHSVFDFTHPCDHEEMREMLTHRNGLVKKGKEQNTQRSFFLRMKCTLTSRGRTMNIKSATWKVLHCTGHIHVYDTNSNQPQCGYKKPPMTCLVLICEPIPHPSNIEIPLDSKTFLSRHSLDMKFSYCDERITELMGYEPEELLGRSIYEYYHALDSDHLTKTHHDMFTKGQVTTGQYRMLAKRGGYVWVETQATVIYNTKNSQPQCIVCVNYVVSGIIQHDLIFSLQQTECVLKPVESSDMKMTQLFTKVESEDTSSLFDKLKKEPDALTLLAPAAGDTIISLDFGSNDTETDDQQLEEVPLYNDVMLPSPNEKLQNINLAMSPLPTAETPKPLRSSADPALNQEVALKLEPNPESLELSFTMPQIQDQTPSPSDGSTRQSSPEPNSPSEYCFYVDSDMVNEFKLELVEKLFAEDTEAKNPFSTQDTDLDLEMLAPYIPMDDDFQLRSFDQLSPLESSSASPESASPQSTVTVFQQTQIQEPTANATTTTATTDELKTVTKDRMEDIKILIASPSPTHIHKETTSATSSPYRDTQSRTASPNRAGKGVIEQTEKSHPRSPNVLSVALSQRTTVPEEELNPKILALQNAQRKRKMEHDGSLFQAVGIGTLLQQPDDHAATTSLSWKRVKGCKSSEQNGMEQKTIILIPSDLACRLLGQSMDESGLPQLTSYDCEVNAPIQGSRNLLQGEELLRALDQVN

In the case of `O=C(NS(=O)(=O)/C=C/c1cccs1)c1ccc(F)cc1Br`, the call in assay [1], in [2], in assay [3], in assay [4], in assay [5] and in assay [6] was inactive. The molecule was called inactive (in the assay with HGF (gene 3082); in [8]; in assay [9]; in [10]; in assay [11]; in assay [12]). Moreover, the molecule was called inactive in assay [13], in assay [14], in assay [15] and in [16]. Moreover, in assay [7], the half-maximal activity concentration (AC50) was 31.1 µM (active).
Consider `CC(=O)S[C@H](C(=O)N[C@H]1Cc2ccccc2[C@H]2CCC[C@@H](C(=O)O)N2C1=O)C(C)C`, for which the molecule was called inactive in [1], in assay [2], in assay [3], in assay [4], in [5] and in [6]. Besides, the result (in the assay with HGF (gene 3082); in assay [7]; in assay [8]; in assay [17]; in assay [9]; in assay [10]) was inactive. Further, the call in assay [11], in assay [12], in assay [13], in [14], in assay [15] and in assay [16] was inactive. The molecule was called inactive in assay [18].
Turning to `CN(C)C(=O)NC1(c2ccccc2)CCN(CC[C@@]2(c3ccc(F)c(F)c3)CN(C(=O)c3ccccc3)CCO2)CC1`, the molecule was classed as inactive (in [1]; in assay [3]; in assay [4]; in [5]; in assay [6]; with HGF (gene 3082)). Also, the call in [17], in assay [9], in assay [10], in assay [11], in assay [13] and in assay [16] was inactive. The AC50 in [2] was 75.1 µM (active); in assay [7] it was 15.7 µM (active); in assay [12] it was 27 µM (active); in assay [14], 47 µM (active); in assay [15] it was 31.8 µM (active).
As for `CCCCC(CC)COC(=O)CCCCCCCC(=O)OCC(CC)CCCC` (configuration not stated), the call in [1], in [2], in [3], in assay [4], in assay [5] and in assay [6] was inactive. Further, the outcome (in assay [19]; with HGF (gene 3082); in [7]; in assay [17]; in assay [9]; in [10]) was inactive. Further, the result in assay [11], in assay [12], in [13], in assay [14], in assay [15] and in assay [16] was inactive. Besides, the molecule was classed as inactive in [18].

The values are drawn from PubChem BioAssay (EPA / NIEHS).
